Holding throughout (test): universal protein binding microarray (PBM); transcription factors of Arabidopsis thaliana; high values mean tight binding
Experiment [1] deals with T1, GST-ANAC092(1-176) (Arabidopsis thaliana, UniProt Q9FKA0 1-176).
T1 sequence: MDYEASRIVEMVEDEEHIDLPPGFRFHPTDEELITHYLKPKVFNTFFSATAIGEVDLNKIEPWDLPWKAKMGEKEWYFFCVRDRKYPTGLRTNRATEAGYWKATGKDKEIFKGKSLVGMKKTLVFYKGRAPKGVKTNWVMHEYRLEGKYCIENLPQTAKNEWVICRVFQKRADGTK
The conditions noted are these: protein: recombinant; tags: GST; chain copies: 2; dsDNA, one strand shown. The method in brief:
(§1)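 Protein amounts were determined by A280 or anti-GST western blot after glutathione–Sepharose 4B purification of GST-tagged proteins induced in cells, with zinc acetate included for zinc-finger proteins. Duplicate runs at 200 to 500 nM final were done on custom all-10-mer Agilent 4 × 180K arrays made double-stranded by primer extension. The normalised enrichment score (E-score) over gapped and ungapped 8-mers is the measure of binding.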

Experiment [2] has as its target GST-NTL6(1-168) (Arabidopsis thaliana, UniProt Q9SCK6 1-168). Particulars: protein: recombinant; tags: GST; chain copies: 2; dsDNA, one strand shown. The method in brief: as §1
The target in experiment [3] is T2, GST-ANAC019 NAC domain (Arabidopsis thaliana, UniProt Q9C932 14-162).
T2 sequence: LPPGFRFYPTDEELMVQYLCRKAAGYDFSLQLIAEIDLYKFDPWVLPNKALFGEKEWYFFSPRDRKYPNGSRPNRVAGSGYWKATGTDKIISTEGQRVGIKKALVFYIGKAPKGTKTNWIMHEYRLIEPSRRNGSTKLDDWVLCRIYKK
The conditions noted are these: protein: recombinant; tags: GST; chain copies: 2; dsDNA, one strand shown. In outline: as §1

For experiment [4], the target named is T3, GST-ANAC055(1-171) (Arabidopsis thaliana, UniProt Q9LDY8 1-171).
T3 sequence: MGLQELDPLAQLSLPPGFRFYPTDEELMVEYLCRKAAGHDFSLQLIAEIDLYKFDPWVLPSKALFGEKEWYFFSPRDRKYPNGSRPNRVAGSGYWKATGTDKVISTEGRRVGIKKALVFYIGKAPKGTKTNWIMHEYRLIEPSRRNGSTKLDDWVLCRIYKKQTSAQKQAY
The conditions noted are these: protein: recombinant; tags: GST; chain copies: 2; dsDNA, one strand shown. The method in brief:
as §1

The target in experiment [5] is T4, GST-ATAF1 NAC domain (Arabidopsis thaliana, UniProt Q39013 7-158).
T4 sequence: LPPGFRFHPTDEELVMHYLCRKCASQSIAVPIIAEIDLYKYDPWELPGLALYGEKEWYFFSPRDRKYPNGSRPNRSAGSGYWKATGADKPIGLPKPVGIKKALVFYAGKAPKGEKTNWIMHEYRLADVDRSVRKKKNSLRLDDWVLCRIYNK
The conditions noted are these: protein: recombinant; tags: GST; chain copies: 2; dsDNA, one strand shown. The method in brief:
as §1

Experiment [6] addresses T5, GST-ANAC092(1-285) full length (Arabidopsis thaliana, UniProt Q9FKA0 1-285).
T5 sequence: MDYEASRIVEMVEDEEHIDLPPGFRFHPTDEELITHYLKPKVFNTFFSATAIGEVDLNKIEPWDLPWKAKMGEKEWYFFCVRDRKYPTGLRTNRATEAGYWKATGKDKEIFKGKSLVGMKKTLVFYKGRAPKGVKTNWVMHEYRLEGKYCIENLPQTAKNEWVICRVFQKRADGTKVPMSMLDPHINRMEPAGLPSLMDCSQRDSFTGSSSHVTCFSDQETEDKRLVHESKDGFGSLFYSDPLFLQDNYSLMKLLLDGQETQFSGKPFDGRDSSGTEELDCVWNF
The conditions noted are these: protein: recombinant; tags: GST; chain copies: 2; dsDNA, one strand shown. The method in brief:
as §1

The target of experiment [7] is T6, GST-NAP(1-166) (Arabidopsis thaliana, UniProt O49255 1-166).
T6 sequence: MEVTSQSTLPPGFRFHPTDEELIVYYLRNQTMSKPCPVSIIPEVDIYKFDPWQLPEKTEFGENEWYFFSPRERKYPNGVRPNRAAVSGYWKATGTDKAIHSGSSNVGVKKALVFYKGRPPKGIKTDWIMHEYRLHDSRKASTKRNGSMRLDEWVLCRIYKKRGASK
The conditions noted are these: protein: recombinant; tags: GST; chain copies: 2; dsDNA, one strand shown. In outline:
as §1

Experiment [8] addresses T7, GST-NST2(1-184) (Arabidopsis thaliana, UniProt Q9M274 1-184).
T7 sequence: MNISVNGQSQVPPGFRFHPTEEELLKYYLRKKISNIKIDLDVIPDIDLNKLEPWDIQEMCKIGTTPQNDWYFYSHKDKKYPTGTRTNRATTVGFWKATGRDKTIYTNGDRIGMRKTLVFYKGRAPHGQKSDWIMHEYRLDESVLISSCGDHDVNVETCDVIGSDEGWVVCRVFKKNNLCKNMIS
The conditions noted are these: protein: recombinant; tags: GST; chain copies: 2; dsDNA, one strand shown. In outline:
as §1

Experiment [9] concerns the target T8, GST-NTL8 NAC domain (Arabidopsis thaliana, UniProt Q9XIN7 14-156).
T8 sequence: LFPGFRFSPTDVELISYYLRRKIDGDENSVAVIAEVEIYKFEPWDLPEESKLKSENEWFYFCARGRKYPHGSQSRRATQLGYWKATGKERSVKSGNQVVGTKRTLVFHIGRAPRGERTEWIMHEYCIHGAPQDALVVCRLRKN
The conditions noted are these: protein: recombinant; tags: GST; chain copies: 2; dsDNA, one strand shown. The method in brief:
as §1

The target of experiment [10] is T9, GST-SND1(1-203) (Arabidopsis thaliana, UniProt Q9LPI7 1-203).
T9 sequence: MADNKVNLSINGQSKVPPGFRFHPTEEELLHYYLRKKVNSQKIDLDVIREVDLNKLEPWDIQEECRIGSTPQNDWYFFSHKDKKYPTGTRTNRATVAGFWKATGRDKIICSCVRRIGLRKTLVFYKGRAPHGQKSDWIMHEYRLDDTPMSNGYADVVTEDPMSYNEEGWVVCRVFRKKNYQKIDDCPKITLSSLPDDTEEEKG
The conditions noted are these: protein: recombinant; tags: GST; chain copies: 2; dsDNA, one strand shown. In outline:
as §1

Experiment [11] has as its target T10, GST-VND3 NAC domain (Arabidopsis thaliana, UniProt Q9FH59 12-162).
T10 sequence: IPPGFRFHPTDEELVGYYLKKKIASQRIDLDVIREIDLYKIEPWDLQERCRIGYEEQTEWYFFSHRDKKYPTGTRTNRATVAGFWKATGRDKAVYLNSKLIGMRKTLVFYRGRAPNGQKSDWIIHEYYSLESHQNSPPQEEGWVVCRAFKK
Particulars: protein: recombinant; tags: GST; chain copies: 2; dsDNA, one strand shown. In outline:
as §1

Experiment [12] has as its target T11, GST-VND7 NAC domain (Arabidopsis thaliana, UniProt Q9C8W9 9-158).
T11 sequence: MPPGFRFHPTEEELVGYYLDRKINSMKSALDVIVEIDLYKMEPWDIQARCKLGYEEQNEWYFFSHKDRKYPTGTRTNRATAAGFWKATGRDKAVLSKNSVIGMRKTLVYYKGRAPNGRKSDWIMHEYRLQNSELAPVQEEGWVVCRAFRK
The conditions noted are these: protein: recombinant; tags: GST; chain copies: 2; dsDNA, one strand shown. The method in brief:
as §1

The target in experiment [13] is GST-WRKY1(266-371) (Arabidopsis thaliana, UniProt Q9SI37 266-371). Particulars: protein: recombinant; tags: GST; dsDNA, one strand shown. In outline: as §1
Sequence of GST-WRKY1(266-371) (Q9SI37 266-371): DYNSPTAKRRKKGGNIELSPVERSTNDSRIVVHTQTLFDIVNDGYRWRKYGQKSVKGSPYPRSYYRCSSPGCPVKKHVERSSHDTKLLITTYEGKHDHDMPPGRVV

Sequence of GST-NTL6(1-168) (Q9SCK6 1-168): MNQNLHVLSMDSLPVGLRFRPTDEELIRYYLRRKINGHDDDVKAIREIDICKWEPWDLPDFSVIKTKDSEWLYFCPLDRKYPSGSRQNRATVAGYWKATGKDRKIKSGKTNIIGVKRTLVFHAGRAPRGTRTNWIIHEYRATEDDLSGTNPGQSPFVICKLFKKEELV

In the case of AAGTAAGT, the binding signal in experiment [1] was found to be 0.249 E-score; in experiment [2], 0.412 E-score; in [3] it was 0.189 E-score; in experiment [4], 0.164 E-score; in experiment [5] it was 0.199 E-score; in experiment [6], 0.259 E-score. Further, the binding signal came out at 0.135 E-score in experiment [7]; 0.181 E-score in [8]; 0.267 E-score in experiment [9]; 0.282 E-score in experiment [10]; 0.217 E-score in [11]; 0.135 E-score in experiment [12]. Further, the binding signal in experiment [13] came out at 0.2 E-score.
On to TGAAGAAA, for which the binding signal is 0.188 E-score in experiment [1]; 0.339 E-score in [2]; 0.151 E-score in experiment [3]; 0.114 E-score in experiment [4]; 0.129 E-score in experiment [5]; 0.0672 E-score in experiment [6]. Further, the binding signal in experiment [7] was found to be 0.0893 E-score; in experiment [8], 0.241 E-score; in [9] it was 0.45 E-score; in [10], 0.152 E-score; in [11], 0.121 E-score; in [12], 0.215 E-score. The binding signal in experiment [13] stood at 0.211 E-score.
Turning to CTTACTTA, the binding signal was determined as 0.205 E-score in experiment [1]; 0.454 E-score in [2]; 0.164 E-score in [3]; 0.137 E-score in [4]; 0.154 E-score in [5]; 0.276 E-score in experiment [6]. For the same sequence, the binding signal amounted to 0.111 E-score in experiment [7]; 0.221 E-score in experiment [8]; 0.208 E-score in experiment [9]; 0.317 E-score in experiment [10]; 0.209 E-score in experiment [11]; 0.106 E-score in [12]. Also, the binding signal in experiment [13] was found to be 0.235 E-score.
Regarding AGACGCAA, the binding signal stood at 0.453 E-score in experiment [1]; 0.0768 E-score in experiment [2]; 0.222 E-score in experiment [3]; 0.246 E-score in experiment [4]; 0.262 E-score in experiment [5]; 0.462 E-score in experiment [6]. Besides, the binding signal was determined as 0.433 E-score in [7]; 0.242 E-score in experiment [8]; 0.107 E-score in [9]; 0.265 E-score in experiment [10]; 0.295 E-score in experiment [11]; 0.276 E-score in experiment [12]. Moreover, the binding signal in experiment [13] was 0.0554 E-score.
For AAAAGTCA, the binding signal in experiment [1] amounted to 0.142 E-score; in experiment [2], 0.1 E-score; in experiment [3], 0.185 E-score; in [4] it was 0.157 E-score; in experiment [5], 0.241 E-score; in [6] it was 0.241 E-score. The binding signal stood at 0.08 E-score in [7]; 0.274 E-score in experiment [8]; 0.128 E-score in [9]; 0.257 E-score in experiment [10]; 0.13 E-score in experiment [11]; 0.122 E-score in experiment [12]. In [13], the binding signal is 0.461 E-score.
For ACTAAGTA, the binding signal in experiment [1] is 0.177 E-score; in experiment [2], 0.429 E-score; in experiment [3] it was 0.19 E-score; in experiment [4], 0.216 E-score; in [5], 0.192 E-score; in experiment [6], 0.126 E-score. For the same sequence, the binding signal in [7] came out at 0.125 E-score; in experiment [8] it was 0.252 E-score; in experiment [9], 0.116 E-score; in [10], 0.258 E-score; in [11], 0.279 E-score; in experiment [12], 0.218 E-score. The binding signal in experiment [13] turned out to be 0.0999 E-score.

(Values after article PMC4081100, “A DNA-binding-site landscape and regulatory network analysis for NAC transcription factors in Arabidopsis thaliana”.)
